Experimental data as given in PubChem BioAssay.
A number with no mark means an inactive call. The source made the active and inactive calls. Unless noted, no stated cut-off is given here; in the data, active means inhibition above about 44%; inactive means the rest.

Tests used:
[1] = StAR promoter reporter inhibitors, counter-screen for LRH-1 inverse agonist project, cell-based, luminescence, high throughput (AID 651611; in the data active means inhibition above about 28%); settings: StAR promoter luciferase reporter counterscreen, at 3.6 µM, hits give high values
[2] = biological target: Nuclear receptor subfamily 5 group A member 2 (Homo sapiens) (UniProt O00482); test: NR5A2 activity suppression in reporter cells – cell-based, luminescence, confirmation (AID 651613; in the data active means inhibition above about 42%;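 further: HEK293T cells co-transfected with LRH-1 and StAR promoter luciferase reporter; 0% = vehicle wells and 100% = parental cells lacking receptor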); settings: cell-based LRH-1 luciferase reporter, inverse agonism; at 3.6 µM; hits give high values
[3] = biological target: Steroidogenic factor 1 (Homo sapiens) (UniProt Q13285); test: inverse agonism at SF1 nuclear receptor – cell-based, luminescence, high throughput, counter-screen for LRH-1 inverse agonist project (AID 651614); settings: cell-based SF1 luciferase reporter, at 3.6 µM, hits give high values;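 further: cells cotransfected with StAR promoter reporter and SF1 expression vector; 0% = vehicle on cells with receptor and 100% = vehicle on cells lacking receptor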
[4] = compounds suppressing VP16-driven luciferase signal – cell-based, luminescence, high throughput, counter-screen for LRH-1 inverse agonist project (AID 651615; in the data active means inhibition above about 33%); settings: Gal4-VP16 luciferase reporter cells, at 3.6 µM, hits give high values

Sequence of Nuclear receptor subfamily 5 group A member 2 (Homo sapiens) (O00482 whole entry, looked up): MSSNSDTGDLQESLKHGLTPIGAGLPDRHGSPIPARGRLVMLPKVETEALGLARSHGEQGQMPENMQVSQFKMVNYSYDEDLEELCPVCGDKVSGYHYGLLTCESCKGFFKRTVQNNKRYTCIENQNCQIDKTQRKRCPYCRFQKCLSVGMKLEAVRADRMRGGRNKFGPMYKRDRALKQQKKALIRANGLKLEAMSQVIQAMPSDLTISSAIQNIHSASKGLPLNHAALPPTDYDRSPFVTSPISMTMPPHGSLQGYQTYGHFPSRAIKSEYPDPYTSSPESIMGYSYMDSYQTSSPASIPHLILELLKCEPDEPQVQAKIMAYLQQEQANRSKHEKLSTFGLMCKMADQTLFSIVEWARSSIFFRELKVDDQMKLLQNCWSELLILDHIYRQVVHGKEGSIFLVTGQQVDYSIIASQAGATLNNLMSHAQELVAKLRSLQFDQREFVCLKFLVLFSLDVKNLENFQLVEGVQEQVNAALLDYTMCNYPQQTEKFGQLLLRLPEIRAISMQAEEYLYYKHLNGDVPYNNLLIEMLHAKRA
Sequence of Steroidogenic factor 1 (Homo sapiens) (Q13285 whole entry, looked up, the tested form may be a part): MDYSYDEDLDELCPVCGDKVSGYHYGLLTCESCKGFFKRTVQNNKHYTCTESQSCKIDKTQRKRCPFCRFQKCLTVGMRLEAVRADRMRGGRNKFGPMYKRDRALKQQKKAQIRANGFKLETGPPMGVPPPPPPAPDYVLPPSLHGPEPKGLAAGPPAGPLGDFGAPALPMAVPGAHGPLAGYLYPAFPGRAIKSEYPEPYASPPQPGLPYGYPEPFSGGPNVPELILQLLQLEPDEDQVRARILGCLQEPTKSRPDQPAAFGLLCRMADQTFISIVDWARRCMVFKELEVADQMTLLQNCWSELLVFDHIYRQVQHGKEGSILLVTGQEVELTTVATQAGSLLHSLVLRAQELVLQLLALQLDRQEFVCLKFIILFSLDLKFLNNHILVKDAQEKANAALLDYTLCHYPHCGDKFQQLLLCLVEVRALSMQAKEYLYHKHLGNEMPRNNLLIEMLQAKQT

Compound | inhibition [1] | inhibition [2] | inhibition [3] | inhibition [4]
CC(=O)Nc1ccc(NC(=O)COC(=O)c2ccc([N+](=O)[O-])o2)cc1 | 12.7% | 60.1% (active) | 51.9% (active) | -5.51%
Cc1c(NC(=O)c2ccc([N+](=O)[O-])o2)cccc1-c1nc2ncccc2o1 | 13.3% | 66.2% (active) | 58.7% (active) | -13.2%
CCOc1ccc(CCNC(=O)COC(=O)c2cc([N+](=O)[O-])ccc2N2CCOCC2)cc1OCC | 9.91% | 58.4% (active) | 56.6% (active) | -11.1%
CC12CCC(=O)N1c1c(sc3nc(N4CCOCC4)c4c(c13)CCCC4)C(=O)N2 (stereo unspecified) | 11.1% | 63.7% (active) | 53.7% (active) | -1.67%
O=C(Nc1cccnc1)c1ccc([N+](=O)[O-])o1 | 27.2% | 61.9% (active) | 58.5% (active) | -15.2%
C#CCSc1nsc(SCC#C)c1C#N | 3.79% | 53.4% (active) | 50.9% (active) | -20%
CCCOc1ccc2oc(=O)c3c(c2c1)CCCN3C(=O)CN1CCN(c2ncccn2)CC1 | 6.16% | 53.4% (active) | 55.7% (active) | -7.99%
CC(=O)COc1ccc2c(-c3cccc([N+](=O)[O-])c3)cc(=O)oc2c1 | 7.05% | 67.2% (active) | 51.8% (active) | 0.45%
O=C(c1ccc([N+](=O)[O-])o1)N1CCc2ccccc21 | -6.72% | 51.8% (active) | 59% (active) | -36.3%
CN(C)c1cc[n+](Cc2c(Cl)cccc2Cl)cc1 | 7.95% | 73.2% (active) | 68.2% (active) | 45.7% (active)
O=C(N/N=C/c1c[nH]c2ccccc12)c1[nH]c2ccc(Br)cc2c1-c1ccccc1 | 52.3% (active) | 38% | 57% (active) | 33.6% (active)
CCCCOCCCNc1ncnc2c1[nH]c1ccccc12 | 13.1% | 50% (active) | 53.6% (active) | 42.3% (active)
O=C(Cc1ccc(Cl)cc1Cl)Nc1ccncc1Cl | 16.4% | 65.9% (active) | 70% (active) | 47.1% (active)
O=C(Nc1ccc(S(=O)(=O)N2CCOCC2)cc1)c1cccc([N+](=O)[O-])c1 | -6.54% | 56.9% (active) | 50.2% (active) | -5.35%
CS/C(=C\[N+](=O)[O-])Nc1ccc(OC(F)(F)F)cc1 | 42% (active) | 83.9% (active) | 84.6% (active) | 9.63%
COCCNc1ncnc2c1ncn2[C@H]1CN(CCc2ccccc2)C[C@@H](CO)O1 | 9.96% | 28.4% | 24.9% | 3.57%
CC(=O)CSc1nc(N)c(C#N)c(-c2cccs2)c1C#N | 31.5% (active) | 57.7% (active) | 62.7% (active) | 35% (active)
CCC(=O)Nc1ccc(NC(=O)CSc2nc3cc4c(cc3cc2C)CCC4)cc1 | 9.63% | 56.4% (active) | 50.7% (active) | 0.93%
CCOc1ccc(NC(=O)CSc2nccn(-c3ccc4c(c3)OCCO4)c2=O)cc1 | -5.61% | 55% (active) | 60.7% (active) | -10.1%
Cc1c([N+](=O)[O-])cc(C(=O)Nc2ccc(Cc3ccncc3)cc2)cc1[N+](=O)[O-] | 7.17% | 48.7% (active) | 45% (active) | -0.27%
O=C(NCCN1CCOCC1)c1ccc2c(c1)N(Cc1ccccc1F)C(=O)CS2 | 11.1% | 42.4% (active) | 36.2% | -9.87%
COc1ccc(OC)c(NC(=S)NCc2cccnc2)c1 | 1.82% | 35.9% | 33.3% | 0.37%
CCOc1ccc(OCCN2C(=O)NC(Cc3c[nH]c4ccccc34)C2=O)cc1 (stereo unspecified) | 13.2% | 54.9% (active) | 58.2% (active) | 4.66%
COc1ccccc1-c1nnc2sc(-c3ccc(N(C)C)cc3)nn12 | 50.1% (active) | 31% | 57.1% (active) | 31.2% (active)
